Measurements reported in the supplement of paper PMC11732987, “Enantioselective OTUD7B fragment discovery through chemoproteomics screening and high-throughput optimisation” (Communications Chemistry, 2025).

Columns and labels:
Test in all cases: log2 ratio of Biotin-Ahx-Ub-VS probe labelling (fragment/DMSO); higher = less target engagement (more negative = stronger competition), active = hit call of the paper (q ≤ 0.05, log2 ratio ≤ -1)
Settings in all cases: compound concentration: 200 uM; treatment time: 3 h
USP42 = target: T1, USP42 (UniProt Q9H9J4)
T1 sequence (whole entry): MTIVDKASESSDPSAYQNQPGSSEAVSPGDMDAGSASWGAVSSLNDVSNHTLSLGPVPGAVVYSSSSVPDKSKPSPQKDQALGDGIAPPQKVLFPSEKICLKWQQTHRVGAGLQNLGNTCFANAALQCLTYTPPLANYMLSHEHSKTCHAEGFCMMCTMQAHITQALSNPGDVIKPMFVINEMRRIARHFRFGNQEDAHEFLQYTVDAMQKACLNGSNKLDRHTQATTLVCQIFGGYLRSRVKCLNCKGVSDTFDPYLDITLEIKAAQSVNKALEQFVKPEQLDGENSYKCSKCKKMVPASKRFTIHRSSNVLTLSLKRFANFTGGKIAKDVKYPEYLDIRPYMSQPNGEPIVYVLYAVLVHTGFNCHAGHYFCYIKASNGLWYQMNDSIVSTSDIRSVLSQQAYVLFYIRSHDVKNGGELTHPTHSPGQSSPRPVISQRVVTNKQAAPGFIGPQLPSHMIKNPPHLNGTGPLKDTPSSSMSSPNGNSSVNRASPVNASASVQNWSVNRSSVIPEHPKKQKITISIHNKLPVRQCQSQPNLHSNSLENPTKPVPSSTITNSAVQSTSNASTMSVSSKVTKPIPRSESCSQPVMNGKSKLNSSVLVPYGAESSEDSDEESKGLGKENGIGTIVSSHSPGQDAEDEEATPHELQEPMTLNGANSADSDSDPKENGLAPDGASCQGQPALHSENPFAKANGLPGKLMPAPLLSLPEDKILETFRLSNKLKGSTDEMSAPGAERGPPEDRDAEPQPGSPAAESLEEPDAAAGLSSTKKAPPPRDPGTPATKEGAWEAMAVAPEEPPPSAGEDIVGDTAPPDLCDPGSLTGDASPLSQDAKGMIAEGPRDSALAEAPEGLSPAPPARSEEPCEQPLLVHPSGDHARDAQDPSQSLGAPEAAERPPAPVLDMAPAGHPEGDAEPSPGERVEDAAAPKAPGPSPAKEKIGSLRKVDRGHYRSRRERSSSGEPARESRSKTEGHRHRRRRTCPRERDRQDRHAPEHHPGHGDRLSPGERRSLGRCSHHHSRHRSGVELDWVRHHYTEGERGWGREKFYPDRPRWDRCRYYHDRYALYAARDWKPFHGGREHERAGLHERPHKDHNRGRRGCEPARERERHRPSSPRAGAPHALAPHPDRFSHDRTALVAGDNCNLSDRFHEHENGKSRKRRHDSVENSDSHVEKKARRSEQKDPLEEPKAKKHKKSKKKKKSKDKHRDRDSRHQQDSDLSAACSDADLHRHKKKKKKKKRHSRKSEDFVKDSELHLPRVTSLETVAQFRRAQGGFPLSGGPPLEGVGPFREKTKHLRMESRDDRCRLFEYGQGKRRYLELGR
In short: (§1)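 In triplicate, 495 µg of HEK293T lysate per sample was incubated with fragment at 200 µM or vehicle for 3 h. Biotin-Ahx-Ub-VS was then added to 0.5 µM final for 1 h, and labelled DUBs were captured with NeutrAvidin, digested with LysC and trypsin, and measured by diaPASEF LC-MS/MS. Data are average log2 fragment/vehicle ratios by unpaired t-test from global-median-normalised Spectronaut label-free quantities, restricted to proteins with ≥2 unique peptides.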

USP46 = USP46 (UniProt P62068)
Chain of USP46 (P62068 whole entry): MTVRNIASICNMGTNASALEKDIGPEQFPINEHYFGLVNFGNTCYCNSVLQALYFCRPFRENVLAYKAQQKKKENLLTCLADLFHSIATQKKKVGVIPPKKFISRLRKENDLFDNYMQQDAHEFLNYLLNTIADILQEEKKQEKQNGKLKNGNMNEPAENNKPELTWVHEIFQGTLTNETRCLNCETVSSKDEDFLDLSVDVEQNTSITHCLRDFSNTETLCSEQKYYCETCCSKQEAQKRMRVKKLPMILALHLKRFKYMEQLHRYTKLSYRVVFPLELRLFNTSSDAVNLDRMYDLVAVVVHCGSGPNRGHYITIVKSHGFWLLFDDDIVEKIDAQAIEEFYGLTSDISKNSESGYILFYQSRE
In short: as §1

USP47 = target: T2, USP47 (UniProt Q96K76)
T2 sequence (whole entry): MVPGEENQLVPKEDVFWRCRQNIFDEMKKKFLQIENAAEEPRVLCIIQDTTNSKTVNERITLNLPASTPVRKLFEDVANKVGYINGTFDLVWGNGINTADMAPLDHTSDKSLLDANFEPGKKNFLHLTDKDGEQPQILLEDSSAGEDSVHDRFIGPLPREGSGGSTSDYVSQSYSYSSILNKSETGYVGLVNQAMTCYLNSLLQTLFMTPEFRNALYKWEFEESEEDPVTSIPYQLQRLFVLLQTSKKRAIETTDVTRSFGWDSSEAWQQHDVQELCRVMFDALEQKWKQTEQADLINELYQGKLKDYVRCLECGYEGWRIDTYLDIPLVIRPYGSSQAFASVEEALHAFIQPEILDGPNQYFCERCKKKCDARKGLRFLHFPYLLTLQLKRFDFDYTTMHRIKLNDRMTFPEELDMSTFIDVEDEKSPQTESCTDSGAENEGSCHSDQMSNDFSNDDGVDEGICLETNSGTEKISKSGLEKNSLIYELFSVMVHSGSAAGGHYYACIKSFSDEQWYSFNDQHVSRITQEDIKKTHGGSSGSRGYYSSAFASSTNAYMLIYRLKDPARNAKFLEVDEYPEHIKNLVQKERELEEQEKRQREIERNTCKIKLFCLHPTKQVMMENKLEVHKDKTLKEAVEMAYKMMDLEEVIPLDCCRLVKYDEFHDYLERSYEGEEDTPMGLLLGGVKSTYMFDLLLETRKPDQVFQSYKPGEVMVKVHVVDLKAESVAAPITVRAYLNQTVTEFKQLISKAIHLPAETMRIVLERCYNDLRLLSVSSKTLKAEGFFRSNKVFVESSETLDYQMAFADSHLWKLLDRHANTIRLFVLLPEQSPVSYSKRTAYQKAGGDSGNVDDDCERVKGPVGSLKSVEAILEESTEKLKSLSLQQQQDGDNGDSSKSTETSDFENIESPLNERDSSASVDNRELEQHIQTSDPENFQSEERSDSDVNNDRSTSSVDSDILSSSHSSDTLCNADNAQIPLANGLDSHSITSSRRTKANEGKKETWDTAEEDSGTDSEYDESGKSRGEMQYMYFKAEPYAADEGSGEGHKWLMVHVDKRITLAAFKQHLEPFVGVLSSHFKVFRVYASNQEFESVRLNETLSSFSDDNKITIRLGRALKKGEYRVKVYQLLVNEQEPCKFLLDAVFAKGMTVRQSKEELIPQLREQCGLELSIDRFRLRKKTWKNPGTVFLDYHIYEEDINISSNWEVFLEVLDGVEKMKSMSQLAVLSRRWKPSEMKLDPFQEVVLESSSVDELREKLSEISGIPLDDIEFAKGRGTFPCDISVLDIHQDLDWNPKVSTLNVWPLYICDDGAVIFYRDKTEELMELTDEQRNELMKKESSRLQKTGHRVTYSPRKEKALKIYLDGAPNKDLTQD
In short: as §1

USP48 = target: T3, USP48 (UniProt Q86UV5)
T3 sequence (whole entry): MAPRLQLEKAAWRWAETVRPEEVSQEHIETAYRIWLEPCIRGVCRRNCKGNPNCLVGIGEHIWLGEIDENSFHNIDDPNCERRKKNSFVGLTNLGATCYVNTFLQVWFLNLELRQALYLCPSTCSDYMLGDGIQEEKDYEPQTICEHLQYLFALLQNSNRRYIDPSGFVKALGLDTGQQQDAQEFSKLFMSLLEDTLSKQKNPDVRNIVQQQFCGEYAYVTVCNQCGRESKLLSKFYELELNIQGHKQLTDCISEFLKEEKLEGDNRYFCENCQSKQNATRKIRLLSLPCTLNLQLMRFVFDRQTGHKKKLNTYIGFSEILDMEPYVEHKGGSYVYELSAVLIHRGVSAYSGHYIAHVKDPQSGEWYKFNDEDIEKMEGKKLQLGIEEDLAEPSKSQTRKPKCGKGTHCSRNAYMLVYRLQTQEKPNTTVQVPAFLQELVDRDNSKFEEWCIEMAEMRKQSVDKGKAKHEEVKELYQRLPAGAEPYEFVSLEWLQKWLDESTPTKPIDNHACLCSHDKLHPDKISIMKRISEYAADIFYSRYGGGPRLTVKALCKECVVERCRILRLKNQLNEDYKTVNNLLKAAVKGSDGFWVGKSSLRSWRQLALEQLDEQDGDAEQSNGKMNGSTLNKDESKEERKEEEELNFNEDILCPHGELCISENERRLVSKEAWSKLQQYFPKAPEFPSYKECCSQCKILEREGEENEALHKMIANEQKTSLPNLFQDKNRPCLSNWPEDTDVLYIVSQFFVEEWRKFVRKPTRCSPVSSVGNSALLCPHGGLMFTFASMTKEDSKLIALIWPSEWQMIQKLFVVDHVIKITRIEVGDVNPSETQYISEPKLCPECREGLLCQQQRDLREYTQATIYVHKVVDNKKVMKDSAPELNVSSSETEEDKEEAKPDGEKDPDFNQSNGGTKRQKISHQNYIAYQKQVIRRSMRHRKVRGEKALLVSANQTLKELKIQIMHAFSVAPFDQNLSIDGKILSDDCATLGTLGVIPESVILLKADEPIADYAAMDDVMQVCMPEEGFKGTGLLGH
In short: as §1

USP5 = target: T4, USP5 (UniProt P45974)
T4 sequence (whole entry): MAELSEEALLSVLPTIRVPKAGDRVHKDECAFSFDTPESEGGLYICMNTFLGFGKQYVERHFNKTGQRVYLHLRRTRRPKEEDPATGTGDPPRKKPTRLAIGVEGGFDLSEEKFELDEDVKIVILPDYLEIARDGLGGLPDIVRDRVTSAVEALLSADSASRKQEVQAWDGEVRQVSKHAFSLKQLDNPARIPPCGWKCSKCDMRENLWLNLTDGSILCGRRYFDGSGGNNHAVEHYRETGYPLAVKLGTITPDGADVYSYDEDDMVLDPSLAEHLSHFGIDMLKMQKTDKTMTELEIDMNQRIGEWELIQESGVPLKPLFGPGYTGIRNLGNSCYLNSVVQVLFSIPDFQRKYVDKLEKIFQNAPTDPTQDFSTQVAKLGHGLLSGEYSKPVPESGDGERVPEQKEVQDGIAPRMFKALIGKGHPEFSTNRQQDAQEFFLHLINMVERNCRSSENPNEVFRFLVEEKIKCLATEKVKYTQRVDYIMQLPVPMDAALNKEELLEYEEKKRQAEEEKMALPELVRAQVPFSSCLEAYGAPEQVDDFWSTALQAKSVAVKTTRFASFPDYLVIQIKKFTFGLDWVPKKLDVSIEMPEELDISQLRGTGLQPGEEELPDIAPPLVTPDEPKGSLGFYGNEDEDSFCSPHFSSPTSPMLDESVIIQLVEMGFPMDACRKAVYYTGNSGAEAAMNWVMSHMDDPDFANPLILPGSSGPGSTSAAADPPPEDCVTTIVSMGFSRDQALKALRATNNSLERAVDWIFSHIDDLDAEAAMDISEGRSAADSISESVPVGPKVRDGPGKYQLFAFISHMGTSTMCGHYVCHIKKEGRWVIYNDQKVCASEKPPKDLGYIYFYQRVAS
In short: as §1

USP54 = USP54 (UniProt Q70EL1)
Chain of USP54 (Q70EL1 whole entry): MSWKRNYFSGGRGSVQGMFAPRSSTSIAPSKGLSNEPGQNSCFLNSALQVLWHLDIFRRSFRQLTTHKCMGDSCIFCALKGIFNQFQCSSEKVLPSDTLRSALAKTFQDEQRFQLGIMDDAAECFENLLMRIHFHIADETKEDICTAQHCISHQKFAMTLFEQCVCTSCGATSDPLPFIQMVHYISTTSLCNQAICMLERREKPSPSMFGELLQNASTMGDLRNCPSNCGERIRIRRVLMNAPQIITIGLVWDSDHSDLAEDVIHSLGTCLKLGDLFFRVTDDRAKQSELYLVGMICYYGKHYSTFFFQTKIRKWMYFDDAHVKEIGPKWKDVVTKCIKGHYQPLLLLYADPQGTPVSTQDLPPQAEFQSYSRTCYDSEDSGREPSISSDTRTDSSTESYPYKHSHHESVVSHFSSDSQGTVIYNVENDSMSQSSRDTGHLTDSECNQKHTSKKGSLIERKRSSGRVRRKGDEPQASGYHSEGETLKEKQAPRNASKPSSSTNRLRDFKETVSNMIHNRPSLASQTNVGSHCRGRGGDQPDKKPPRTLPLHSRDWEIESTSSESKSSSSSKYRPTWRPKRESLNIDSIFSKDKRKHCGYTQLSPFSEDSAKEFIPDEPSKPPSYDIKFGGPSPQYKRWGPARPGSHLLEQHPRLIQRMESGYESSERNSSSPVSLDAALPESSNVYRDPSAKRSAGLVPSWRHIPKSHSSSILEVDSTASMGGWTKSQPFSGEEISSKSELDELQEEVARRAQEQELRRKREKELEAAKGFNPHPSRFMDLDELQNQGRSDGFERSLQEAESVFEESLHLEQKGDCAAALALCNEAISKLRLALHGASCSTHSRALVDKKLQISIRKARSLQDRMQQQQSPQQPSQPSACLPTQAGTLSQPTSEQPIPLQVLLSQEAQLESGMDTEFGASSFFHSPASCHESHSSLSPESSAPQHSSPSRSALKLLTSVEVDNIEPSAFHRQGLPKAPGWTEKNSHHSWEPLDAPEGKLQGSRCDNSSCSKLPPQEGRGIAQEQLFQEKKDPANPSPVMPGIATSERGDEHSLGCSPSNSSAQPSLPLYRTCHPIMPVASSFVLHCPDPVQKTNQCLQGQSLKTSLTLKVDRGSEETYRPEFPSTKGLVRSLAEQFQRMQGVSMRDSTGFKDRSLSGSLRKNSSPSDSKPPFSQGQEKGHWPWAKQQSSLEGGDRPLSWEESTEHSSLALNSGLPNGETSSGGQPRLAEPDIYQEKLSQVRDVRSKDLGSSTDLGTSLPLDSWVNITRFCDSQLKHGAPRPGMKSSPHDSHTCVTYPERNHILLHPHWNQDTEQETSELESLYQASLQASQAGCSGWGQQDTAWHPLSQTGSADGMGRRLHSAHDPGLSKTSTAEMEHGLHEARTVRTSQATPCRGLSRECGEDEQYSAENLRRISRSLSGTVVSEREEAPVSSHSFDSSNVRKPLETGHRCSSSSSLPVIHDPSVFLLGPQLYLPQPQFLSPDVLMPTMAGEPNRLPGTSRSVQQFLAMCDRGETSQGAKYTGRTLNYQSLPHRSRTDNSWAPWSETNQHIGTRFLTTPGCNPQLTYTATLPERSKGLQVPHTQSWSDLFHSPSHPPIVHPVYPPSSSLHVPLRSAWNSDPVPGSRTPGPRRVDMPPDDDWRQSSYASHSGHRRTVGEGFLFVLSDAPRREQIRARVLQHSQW
In short: as §1

USP7 = USP7 (UniProt Q93009)
Chain of USP7 (Q93009 whole entry, looked up): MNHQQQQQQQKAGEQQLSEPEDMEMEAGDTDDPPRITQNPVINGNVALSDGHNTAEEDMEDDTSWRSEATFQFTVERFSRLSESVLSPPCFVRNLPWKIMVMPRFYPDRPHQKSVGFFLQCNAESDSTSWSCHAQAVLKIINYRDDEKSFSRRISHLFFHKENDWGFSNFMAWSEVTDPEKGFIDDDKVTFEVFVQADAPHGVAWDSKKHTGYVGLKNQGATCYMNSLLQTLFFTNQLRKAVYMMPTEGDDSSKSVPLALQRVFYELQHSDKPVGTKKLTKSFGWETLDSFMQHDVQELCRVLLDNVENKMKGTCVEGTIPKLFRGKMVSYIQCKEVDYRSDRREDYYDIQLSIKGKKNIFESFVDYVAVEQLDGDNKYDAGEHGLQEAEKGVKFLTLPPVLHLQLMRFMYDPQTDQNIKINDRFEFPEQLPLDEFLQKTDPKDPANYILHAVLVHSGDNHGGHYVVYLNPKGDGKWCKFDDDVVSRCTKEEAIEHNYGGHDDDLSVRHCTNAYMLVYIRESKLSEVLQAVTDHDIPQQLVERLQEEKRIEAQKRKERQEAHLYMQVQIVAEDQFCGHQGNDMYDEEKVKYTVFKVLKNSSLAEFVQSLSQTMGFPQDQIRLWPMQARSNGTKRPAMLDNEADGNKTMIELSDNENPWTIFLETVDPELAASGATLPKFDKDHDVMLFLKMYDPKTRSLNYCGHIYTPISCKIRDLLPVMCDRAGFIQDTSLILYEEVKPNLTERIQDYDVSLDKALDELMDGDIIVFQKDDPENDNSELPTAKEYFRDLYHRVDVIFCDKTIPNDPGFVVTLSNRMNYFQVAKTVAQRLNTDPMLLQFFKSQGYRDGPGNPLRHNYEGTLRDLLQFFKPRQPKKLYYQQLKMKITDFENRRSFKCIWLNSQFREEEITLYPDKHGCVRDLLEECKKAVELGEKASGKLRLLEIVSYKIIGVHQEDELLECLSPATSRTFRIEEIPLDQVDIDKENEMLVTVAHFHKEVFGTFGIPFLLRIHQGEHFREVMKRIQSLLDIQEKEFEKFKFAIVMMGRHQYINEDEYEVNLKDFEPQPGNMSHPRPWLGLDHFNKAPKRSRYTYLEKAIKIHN
In short: as §1

USP8 = target: T5, USP8 (UniProt P40818)
T5 sequence (whole entry): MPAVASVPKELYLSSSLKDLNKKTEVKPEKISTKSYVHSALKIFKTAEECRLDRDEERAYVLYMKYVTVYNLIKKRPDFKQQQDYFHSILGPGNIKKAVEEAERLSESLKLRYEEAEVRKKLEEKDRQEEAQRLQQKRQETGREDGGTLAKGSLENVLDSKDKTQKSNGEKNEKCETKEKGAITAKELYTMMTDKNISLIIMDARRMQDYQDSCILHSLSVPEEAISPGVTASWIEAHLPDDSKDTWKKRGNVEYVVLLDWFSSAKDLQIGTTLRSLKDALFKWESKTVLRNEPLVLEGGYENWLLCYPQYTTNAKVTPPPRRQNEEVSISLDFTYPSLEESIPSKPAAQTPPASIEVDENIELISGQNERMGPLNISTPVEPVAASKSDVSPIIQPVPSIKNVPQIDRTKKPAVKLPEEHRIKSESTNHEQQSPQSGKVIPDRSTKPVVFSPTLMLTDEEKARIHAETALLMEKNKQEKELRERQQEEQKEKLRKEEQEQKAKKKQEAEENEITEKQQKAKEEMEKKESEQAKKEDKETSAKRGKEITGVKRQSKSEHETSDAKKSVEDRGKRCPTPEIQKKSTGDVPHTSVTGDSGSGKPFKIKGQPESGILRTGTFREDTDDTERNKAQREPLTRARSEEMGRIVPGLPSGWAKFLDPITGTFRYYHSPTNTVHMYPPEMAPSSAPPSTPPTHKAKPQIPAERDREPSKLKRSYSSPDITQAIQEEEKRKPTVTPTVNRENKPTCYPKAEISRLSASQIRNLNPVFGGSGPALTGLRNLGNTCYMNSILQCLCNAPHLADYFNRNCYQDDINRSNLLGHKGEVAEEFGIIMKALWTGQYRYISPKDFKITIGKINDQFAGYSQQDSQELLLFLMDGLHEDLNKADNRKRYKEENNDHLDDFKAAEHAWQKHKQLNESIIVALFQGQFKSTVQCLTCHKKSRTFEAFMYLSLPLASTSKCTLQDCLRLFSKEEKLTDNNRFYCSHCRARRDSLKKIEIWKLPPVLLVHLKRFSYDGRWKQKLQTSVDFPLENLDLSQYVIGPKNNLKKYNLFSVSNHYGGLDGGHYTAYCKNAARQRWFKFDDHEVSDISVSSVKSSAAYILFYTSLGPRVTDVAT
In short: as §1

Measured: log2 ratio of Biotin-Ahx-Ub-VS probe labelling

O=C(CCl)N1CCCCCC1c1ncon1 (stereo not drawn)
inactive: USP42 -0.342 | USP46 0.113 | USP47 -0.552 | USP48 -0.467 | USP5 0.214 | USP54 0.731 | USP7 -0.491 | USP8 -0.0227
